Measured values as given in PubChem BioAssay AID1626 (SRMLSC, 2009).
In all, about 220,000 compounds went through this assay and about 2,000 (0.91%) were called active. Another 2% or so got no clear call; they are omitted. Rule as the data show it: inconclusive = inhibition above about 80% without an active follow-up result; inactive = below that; test concentration not stated here. Only a sample is shown. Entries with a potency or affinity are not part of this list.

Assay: M. tuberculosis H37Rv growth inhibitors, H37Rv strain (AID 1626);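 also: bacteria incubated seven days before Alamar blue readout; 0% = bacteria only wells and 100% = bacteria with antibiotic wells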
Conditions: hits give high values, concentration not given here

Row | Structure (SMILES) | inhibition
1 | CCOC(=O)C1CCN(C(=O)COc2ccc(S(=O)(=O)N3CCCC3)cc2C)CC1 | 8.86% (inactive)
2 | N/C(=N\c1nc2c(c(=O)[nH]1)CCCC2)Nc1ccc(Oc2ccccc2)cc1 | 18% (inactive)
3 | Cn1c(=O)c2c(nc(CN3CCC(C(N)=O)CC3)n2Cc2c(Cl)cccc2Cl)n(C)c1=O | -2.69% (inactive)
4 | O=C(/C=C/c1ccc(F)cc1)N1CCCN(C(=O)/C=C/c2ccc(F)cc2)CC1 | 10.8% (inactive)
5 | Cc1ccc(/C=C/C(=O)N2CCN(c3ccc(F)cc3)CC2)o1 | -2.28% (inactive)
6 | CCOCCn1c(SCC)nc2c1c(=O)[nH]c(=O)n2C | -10.1% (inactive)
7 | Cc1cc(C)nc(-n2nc(C)c(Oc3ccccc3O)c2C)n1 | -0.16% (inactive)
8 | Cc1cc(C)n(-c2nnc(C)c(=O)[nH]2)n1 | -3.09% (inactive)
9 | Cc1cc(Nc2ccc(Cl)cc2)n(-c2cccc(Cl)c2)n1 | 4.87% (inactive)
10 | COc1ccc(Nc2nc(C)cc(=O)[nH]2)cc1 | -16.4% (inactive)
11 | Cc1nn(-c2ccccn2)c(C)c1Oc1ccccc1O | 7.63% (inactive)
12 | Cc1cc(C)n(-c2nc(O)cc(=O)[nH]2)n1 | -5.24% (inactive)
13 | Cc1ccc(OCC(=O)Nc2ccc(Cl)cc2C(=O)c2ccccc2)cc1 | -2.12% (inactive)
14 | CCOc1ccc(CNC(=S)N/N=C\c2ccc([N+](=O)[O-])cc2)cc1 | 2.73% (inactive)
15 | O=C(NCC(c1ccco1)N1CCCCC1)C(c1ccccc1)c1ccccc1 (stereo unspecified) | 2.31% (inactive)
16 | CC(Oc1ccc(Cl)cc1Cl)c1ccnc2nc(N3CCOCC3)nn12 (stereo unspecified) | 7.65% (inactive)
17 | COc1ccc(NC2c3ccccc3C(=O)N2Cc2ccco2)cc1OC (stereo unspecified) | 8.29% (inactive)
18 | CCOc1ccccc1NC1c2ccccc2C(=O)N1Cc1ccco1 (stereo unspecified) | 11.3% (inactive)
19 | O=C1c2ccccc2C(Nc2ccc3nc(-c4cccnc4)[nH]c3c2)N1Cc1ccco1 (stereo unspecified) | 44% (inactive)
20 | O=C1c2ccccc2C(Nc2ccc(S(=O)(=O)N3CCCCC3)cc2)N1Cc1ccco1 (stereo unspecified) | 2.32% (inactive)
21 | CCOC(=O)CNC(=O)CSc1nnc(-c2ccc(OC)cc2)n1CC | -3.53% (inactive)

Row | Structure (SMILES) | inhibition
22 | O=C(c1ccco1)N1CCN(Cc2nc(Cc3ccccc3)no2)CC1 | -8.56% (inactive)
23 | CCn1c(-c2ccccc2)ccc(C#N)c1=O | -9.1% (inactive)
24 | C#CCn1c(-c2ccccc2)ccc(C#N)c1=O | 8.84% (inactive)
25 | CS(=O)(=O)N(CC(=O)Nc1cccc(Cl)c1Cl)c1ccccc1 | -0.62% (inactive)
26 | O=C(COC(=O)c1ccc(=O)[nH]c1)Nc1cccc(S(=O)(=O)N2CCOCC2)c1 | 9.81% (inactive)
27 | CC1CCC/C(=N/NC(=O)c2ccccc2-n2cccc2)C1 (stereo unspecified) | -3.77% (inactive)
28 | COc1ccc(-n2c(C)cc(/C=C3\C(=O)NN(c4ccccc4)C3=O)c2C)cc1 | 12.4% (inactive)
29 | CC(=O)N(Cc1nc2sc(C)c(C)c2c(=O)[nH]1)C1CCCC1 | -8.34% (inactive)
30 | Cc1sc2nc(CN(C(=O)NC3CCCCC3)C3CCCCC3)[nH]c(=O)c2c1C | 3.17% (inactive)
31 | O=C(Nc1ccncc1)c1ccc(NS(=O)(=O)c2cccc(F)c2)cc1 | 7.32% (inactive)
32 | NC(N)=N/N=C/c1ccccc1 | 12.3% (inactive)
33 | CCN(Cc1ccccc1)c1ccc(/C=N/N2CCOCC2)cc1 | 2.24% (inactive)
34 | Cc1ccccc1CN1C[C@@H]2C[C@@H](c3cn[nH]c3-c3ccccc3)N3CCC[C@@]23C1=O | -6.92% (inactive)
35 | O=C(Nc1ccn(Cc2ccccc2F)n1)c1ccc(COc2cc(Cl)ccc2Cl)o1 | 10.4% (inactive)
36 | O=C(Nc1ccn(Cc2c(F)c(F)cc(F)c2F)n1)c1ccc(COc2ccc(Cl)cc2Cl)o1 | 4.49% (inactive)
37 | O=C(c1ccc(F)cc1F)N1CCN(c2ncccn2)CC1 | 3.87% (inactive)
38 | Cc1[nH]c2ccccc2c1/C=N/n1cnnc1 | 3.82% (inactive)
39 | Cc1[nH]c2ccccc2c1/C=N/O | 57.2% (inactive)
40 | N#CC(C(=O)CCN1C(=O)C2CC=CCC2C1=O)c1nc2ccccc2[nH]1 (stereo unspecified) | -15.5% (inactive)
41 | O=C(Nc1nc2ccccc2[nH]1)C1CCCC1 | -2.34% (inactive)
42 | O=C(Nc1nc2ccccc2[nH]1)C1CC1 | -2.55% (inactive)

Row | Structure (SMILES) | inhibition
43 | N#CC(C(=O)C1CCCCC1)c1nc2ccccc2[nH]1 (stereo unspecified) | 56.9% (inactive)
44 | O=C(c1ccc2c(c1)OCCO2)C1CCN(C(=O)c2ccc(F)c(F)c2)CC1 | 5.15% (inactive)
45 | Cc1cc(C)c(C(=O)C[n+]2cccc(C(N)=O)c2)c(C)c1 | -6.58% (inactive)
46 | Cc1oc(-c2ccccc2)nc1C(=O)N1CCN(c2ccc(F)cc2)CC1 | 0.48% (inactive)
47 | Cc1ccccc1-c1ccc(/C=C2/SC(N3CCOCC3)=NC2=O)o1 | -0.65% (inactive)
48 | O=C1N=C(N2CCOCC2)S/C1=C\c1ccc(-c2ccccc2Cl)o1 | 2.45% (inactive)
49 | CS(=O)(=O)c1ccc2nc(NC(=O)C3CCCO3)sc2c1 (stereo unspecified) | -7.03% (inactive)
50 | COc1cc2nc(CN(C)Cc3nc4ccccc4c(=O)[nH]3)[nH]c(=O)c2cc1OC | -3.41% (inactive)
51 | CSc1ccc(CN(C)Cc2nc3ccccc3c(=O)[nH]2)cc1 | -5.14% (inactive)
52 | CCN(Cc1nc2ccccc2c(=O)[nH]1)Cc1nc2cc(OC)c(OC)cc2c(=O)[nH]1 | -5.3% (inactive)
53 | CCN(Cc1cc(=O)n2ccsc2n1)Cc1nc2ccccc2c(=O)[nH]1 | -0.5% (inactive)
54 | Cc1nn(CC(=O)NC(C)c2ccccc2)c(=O)c2ccccc12 (stereo unspecified) | -2.29% (inactive)
55 | CC1Cc2ccccc2N1C(=O)CSc1nc2c(c(=O)n(C)c(=O)n2C)n1Cc1ccc(F)cc1 (stereo unspecified) | -3.29% (inactive)
56 | COCCn1c(NC(=S)NC(=O)C23CC4CC(CC(C4)C2)C3)cc(=O)[nH]c1=O | -0.61% (inactive)
57 | COC(=O)c1cccc(-n2c(CCC(=O)O)ccc2-c2cccs2)c1 | 6.42% (inactive)
58 | CN(/N=C/c1ccc([N+](=O)[O-])o1)c1ccccc1 | 1.22% (inactive)
59 | CCN(CC)c1ccc(N=Cc2ccccc2[N+](=O)[O-])cc1 | 15.5% (inactive)
60 | COc1cccc(CC2(CO)CCCN(C/C=C/c3ccccc3OC)C2)c1 (stereo unspecified) | 39.9% (inactive)
61 | COc1ccc(/C=C/CN2CCCC(CO)(Cc3cccc(Cl)c3)C2)cc1 (stereo unspecified) | 2.62% (inactive)
